# Measurements from paper PMC7819943, “Rice protein-binding microarrays: a tool to detect cis-acting elements near promoter regions in rice”.
# Whole data set: some 35,000 sequences, median “fluorescence intensity (a.u.)” near 10,000, cut for the highest 2% near 52,000. The full list was thinned out, with the highest values kept by preference.
# Biological target: T1, OsWOX13 (Oryza sativa, UniProt Q5QMM3 1-267)
# T1 sequence: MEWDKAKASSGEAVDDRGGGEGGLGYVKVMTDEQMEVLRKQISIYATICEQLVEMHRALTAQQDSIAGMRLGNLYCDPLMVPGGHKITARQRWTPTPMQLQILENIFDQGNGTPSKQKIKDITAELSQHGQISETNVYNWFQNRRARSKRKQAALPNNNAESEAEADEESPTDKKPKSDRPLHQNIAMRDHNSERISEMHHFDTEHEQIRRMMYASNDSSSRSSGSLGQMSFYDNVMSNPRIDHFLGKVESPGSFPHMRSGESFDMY
# Test: protein-binding microarray (RPBM); PBS, 2% BSA, 51.3 ng/ul salmon testes DNA, 50 uM zinc acetate, 200 nM TF, 25 C, 1 h; high values mean tight binding
# Details: protein: recombinant; tags: N-terminal polyhistidine and DsRed monomer fusion (pET32a); label: CyDye5-dUTP incorporated in the synthesized complementary strand; 3' TTTTT single-stranded linker to array surface; dsDNA, one strand shown
# Procedure, shortened: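 Transcription factors were made in E. coli BL21-CodonPlus as N-terminal fusions to a polyhistidine tag and DsRed, then purified on Ni–NTA. After primer extension with Cy5-dUTP and blocking with 2% BSA, a custom Agilent array was exposed for 1 h at 25 °C to 200 nM protein in PBS, 2% BSA, salmon testes DNA and 50 µM zinc acetate. Washed arrays were scanned on an Axon 4000B, and the binding signal is per-feature fluorescence intensity in arbitrary units.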
row,Sequence,binding signal
1,TGTGACAAACAATGATTACCAAGCTTTTGGGGAAATATAGCGGAGTCACCTAGTGCAG,16900 fluorescence intensity (a.u.)
2,CTTAATTAGCTCTAGCGAGCTAGCTAGCTTGCTCTGTCTTCGGAGTCACCTAGTGCAG,24200 fluorescence intensity (a.u.)
3,ATTTAATGTACAATCATGCTTTTCCGTACTAAATTTTGTTCGGAGTCACCTAGTGCAG,14800 fluorescence intensity (a.u.)
4,TGGTAATTTTATGATTAAATTGACACTAACAAACTTATAGCGGAGTCACCTAGTGCAG,57200 fluorescence intensity (a.u.)
5,CTATAATTTCTGGTTACGGTGGTGACAAGTCATGTGGGCTCGGAGTCACCTAGTGCAG,13900 fluorescence intensity (a.u.)
6,TTGGTTGGTTGGTTGATTGCTCGCGCCCCGCGCGGTTGCGCGGAGTCACCTAGTGCAG,6680 fluorescence intensity (a.u.)
7,TTGATTGGGAGGAAGCCAAGAAGAAGTCAAGAACTGCCCACGGAGTCACCTAGTGCAG,31900 fluorescence intensity (a.u.)
8,GTAATAATTGATTGGTTCAGAAATTAATCACTAATTGTCCCGGAGTCACCTAGTGCAG,65000 fluorescence intensity (a.u.)
9,TGTTAGATGATAAAACATGATTAATATTTTATGTGTGACTCGGAGTCACCTAGTGCAG,4360 fluorescence intensity (a.u.)
10,TTGATTTGAAAGGTACTACCTCTGTTTCAGGTTAGAAAGTCGGAGTCACCTAGTGCAG,3380 fluorescence intensity (a.u.)
11,ATTGATGAATGTTGACAAACCTGGTTTGATTTGGAGGGAACGGAGTCACCTAGTGCAG,23500 fluorescence intensity (a.u.)
12,TGGGATTGGGAAATAAATGAAGGGTTAGGATTAAATGGAACGGAGTCACCTAGTGCAG,24100 fluorescence intensity (a.u.)
13,GTTTAATTAAAATCCACCAACAATGACAATTTAATAGGTGCGGAGTCACCTAGTGCAG,32300 fluorescence intensity (a.u.)
14,GATCAATAATTGAATATATTTTAATAATAAATTTGTCTTGCGGAGTCACCTAGTGCAG,55500 fluorescence intensity (a.u.)
15,GAATAATTACCGAAAAGGCAATTAATTAGTGACAGGGAGTCGGAGTCACCTAGTGCAG,26200 fluorescence intensity (a.u.)
16,ATTAACCAGTATTAATAATTGAGGGACGTTGTATACTGGGCGGAGTCACCTAGTGCAG,20500 fluorescence intensity (a.u.)
17,TACATCCCTACTAATTGTGTCATGTATCAATAATGATATGCGGAGTCACCTAGTGCAG,3560 fluorescence intensity (a.u.)
18,CTTTAATTAATTTAACTGCCATTATTATGTACTTTCAGAGCGGAGTCACCTAGTGCAG,63200 fluorescence intensity (a.u.)
19,CCTGATTTCCTCCTTTCAGTGAAGTGTTAAACCCTAGCTACGGAGTCACCTAGTGCAG,21500 fluorescence intensity (a.u.)
20,AAAATAACTAATTGCACAGATTGTGACTAATTTGCGAGACCGGAGTCACCTAGTGCAG,34900 fluorescence intensity (a.u.)
21,TGGAATTCATCTAATTATATCATTTTCCTCCATACTAGCTCGGAGTCACCTAGTGCAG,3430 fluorescence intensity (a.u.)

row,Sequence,binding signal
1,ATAATGGGAAATGGAGGGTGGGATTGGGATTAGAAAATGACGGAGTCACCTAGTGCAG,3290 fluorescence intensity (a.u.)
2,GCTTGACGACACCATTCGGATTGTTCCATCACTTCCATACCGGAGTCACCTAGTGCAG,3540 fluorescence intensity (a.u.)
3,GTTGTATGATTGACACTAGATCGAGAAAAGGTGCGACAAACGGAGTCACCTAGTGCAG,23500 fluorescence intensity (a.u.)
4,GAGATAGAGATAATAGAAAGATTAAACAAGATTCGATAGACGGAGTCACCTAGTGCAG,3590 fluorescence intensity (a.u.)
5,ATGATTTACTATTAATCTAGTCTATTGCTGAGATATACATCGGAGTCACCTAGTGCAG,11000 fluorescence intensity (a.u.)
6,TGCTTTGATTTTACGTCACATACACATGGTGATGCTTCAACGGAGTCACCTAGTGCAG,6250 fluorescence intensity (a.u.)
7,CCAAAATATATTAATTAGCTCAGGTATGTACCCGCCCAATCGGAGTCACCTAGTGCAG,10700 fluorescence intensity (a.u.)
8,GGTTGTTAGCACATGATTAATTGTATTAAAACAACTTAAACGGAGTCACCTAGTGCAG,3580 fluorescence intensity (a.u.)
9,TGGGTCATTTATTGATTATTGTATTATTGTTCCTTATATTCGGAGTCACCTAGTGCAG,10300 fluorescence intensity (a.u.)
10,AGTTATGTAATTGGATCATGAGTAGATATACATGTGTGCTCGGAGTCACCTAGTGCAG,29300 fluorescence intensity (a.u.)
11,ATTGATTTGAATTCCAAATTTGTAATGATGTTGATCACCTCGGAGTCACCTAGTGCAG,39400 fluorescence intensity (a.u.)
12,TATGATTGGCATGGCCTGAATGGATGGATGAATTTTGGATCGGAGTCACCTAGTGCAG,58500 fluorescence intensity (a.u.)
13,ATAATTGATTCAACCTCGTTCTTAATTTGATACATCCTTCCGGAGTCACCTAGTGCAG,32300 fluorescence intensity (a.u.)
14,CCCTCCATCCCCTCAGTCCACTCAATCACCACACCAGCCACGGAGTCACCTAGTGCAG,3850 fluorescence intensity (a.u.)
15,TTTAATTGGTTAAATGAACTATGTAATGTTATAATTATATCGGAGTCACCTAGTGCAG,33200 fluorescence intensity (a.u.)
16,AATAATTTGGTTAGTTATTGTTAAGGAGAAATTTGATTCCCGGAGTCACCTAGTGCAG,12500 fluorescence intensity (a.u.)
17,TTAAATTATATTTATATCAAATTATACTTTGATCAATACTCGGAGTCACCTAGTGCAG,39900 fluorescence intensity (a.u.)
18,GATGTGATTGGATTAATTTTCAAAAGTACTTTTATATGATCGGAGTCACCTAGTGCAG,56300 fluorescence intensity (a.u.)
19,ACTAATTGACTACTCCCTGAATTTAAAGTTGATGGTCAGTCGGAGTCACCTAGTGCAG,61100 fluorescence intensity (a.u.)
20,AGTGTGATTGATGCACAAACAAACAGCTCAAGTTGAGGCCCGGAGTCACCTAGTGCAG,55400 fluorescence intensity (a.u.)
21,ACTTAATTATGTTGTGGTTAATTAGCCCCGAAATGGTCGTCGGAGTCACCTAGTGCAG,52900 fluorescence intensity (a.u.)
